Experimental data taken from PubChem BioAssay (Tox21).
Values without a mark were called inactive. Inconclusive results are not listed. A call without a number means that no potency is given here. The source made the active and inactive calls. Unless noted, calls come from the whole dose curve.

Assays:
[1] = Nuclear factor erythroid 2-related factor 2/antioxidant responsive element (Nrf2/ARE) small molecule agonists: qHTS cell viability counter screen in human keratinocytes (AID 1919968; active = well fitted curve in the direction sought with a large enough effect in the repeat runs; an effect the other way counts as inactive or inconclusive; note: nearly all actives have a fitted effect of over 55% in size; note: potency is the fitted concentration of half-maximal effect); conditions: KeratinoSens HaCaT ARE cells viability, CellTiter-Fluor, 24 h; series mostly up to 92.4 µM
Outline: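 After a 5 h attachment period, ARE-reporter keratinocytes were dosed with compounds in DMSO and then cultured 23 h at 37 C. Cell viability came from CellTiter-Fluor signal read after a further 1 h.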

[2] = Nuclear factor erythroid 2-related factor 2/antioxidant responsive element (Nrf2/ARE) small molecule agonists: luciferase reporter gene qHTS assay in human keratinocytes (AID 1919969); conditions: KeratinoSens HaCaT ARE-luciferase, luminescence, 24 h; series mostly up to 92.4 µM; note: nearly all actives have a fitted effect of over 35% in size; note: potency is the fitted concentration of half-maximal effect
[3] = biological target: Gonadotropin-releasing hormone receptor (Homo sapiens) (UniProt P30968); assay: Human gonadotropin-releasing hormone receptor (GnRHR) small molecule agonists, calcium flux assay in GnRHR-HEK293 cells (AID 1920063); conditions: calcium flux fluorescence, agonist mode; series mostly up to 57.6 µM; note: nearly all actives have a fitted effect of over 35% in size; note: potency is the fitted concentration of half-maximal effect
Gonadotropin-releasing hormone receptor (Homo sapiens), sequence (P30968 whole entry, looked up): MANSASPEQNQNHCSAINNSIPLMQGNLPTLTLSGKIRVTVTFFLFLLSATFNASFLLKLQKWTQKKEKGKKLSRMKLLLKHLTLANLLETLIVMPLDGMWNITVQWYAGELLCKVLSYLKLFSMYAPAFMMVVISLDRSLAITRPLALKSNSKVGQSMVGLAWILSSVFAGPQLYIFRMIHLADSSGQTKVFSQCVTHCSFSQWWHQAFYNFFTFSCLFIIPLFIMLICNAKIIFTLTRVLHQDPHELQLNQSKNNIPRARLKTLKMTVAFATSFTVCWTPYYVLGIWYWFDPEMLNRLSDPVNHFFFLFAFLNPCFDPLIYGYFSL
Outline: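 We seeded human GnRHR-expressing HEK293 cells for 18 hours, loaded them with calcium dye for an hour at 37 C, added test compounds, and recorded fluorescence intensity kinetically for three minutes.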

[4] = G protein-coupled receptor (GPCR) small molecule agonists, calcium flux assay: HEK293 wild type cell line counter screen (AID 1920065); conditions: HEK293 WT calcium flux, fluorescence, agonist mode; series mostly up to 57.6 µM
Outline: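 Calcium-sensitive dye, loaded 1 h at 37 C into cells cultured 18 h, reports compound-evoked calcium release as fluorescence (Ex/Em 480/540), measured over 3 min. Agonist mode; 15-point titrations, triplicate.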

[5] = p53 small molecule agonists, cell-based qHTS assay with rat liver microsomes (AID 1963578); conditions: HCT-116 p53RE-bla, beta-lactamase ratio, 16 h; series mostly up to 66 µM
Outline: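 Quantitative HTS of the Tox21 10K library: p53RE-bla cells, rat liver microsomes plus NADPH at 0.5 mg/mL final each, 16 h at 37 C, beta-lactamase fluorescence detection.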

[6] = p53 small molecule agonists, cell-based qHTS assay with human liver microsomes: qHTS cell viability counter screen (AID 1963579); conditions: p53RE-bla HCT-116 viability, ATP luminescence, 16 h, HLM; series mostly up to 66 µM; note: nearly all actives have a fitted effect of over 45% in size; note: potency is the fitted concentration of half-maximal effect
Outline: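 Viability of p53RE-bla cells is measured as CellTiter-Glo luminescence following a 16 h, 37 C incubation with compound, liver microsomes from human donors and NADPH.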

[7] = p53 small molecule agonists, cell-based qHTS assay (AID 1963582; active = well fitted activation curve with a large enough effect in the signal ratio in the repeat runs, not every such curve was filed as active; the % refers to the signal ratio); conditions: HCT-116 p53RE-bla reporter, beta-lactamase FRET ratio, 16 h; series mostly up to 66 µM
Outline: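 In this cell-based concentration-response screen, a p53 response element drives beta-lactamase; cells received DMSO-borne compounds after 5 h culture and were incubated a further 16 h before FRET substrate development.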

[8] = biological target: 5-hydroxytryptamine receptor 2A (Homo sapiens) (UniProt P28223); assay: 5-hydroxytryptamine receptor 2A (HTR2A) small molecule antagonists, cell-based qHTS assay (AID 1963586); conditions: HTR2A-CHO cells, DOI-induced calcium flux, fluorescence; series mostly up to 61.5 µM; note: nearly all actives have a fitted effect of over 45% in size; note: potency is the fitted concentration of half-maximal effect
5-hydroxytryptamine receptor 2A (Homo sapiens), sequence (P28223 whole entry, looked up): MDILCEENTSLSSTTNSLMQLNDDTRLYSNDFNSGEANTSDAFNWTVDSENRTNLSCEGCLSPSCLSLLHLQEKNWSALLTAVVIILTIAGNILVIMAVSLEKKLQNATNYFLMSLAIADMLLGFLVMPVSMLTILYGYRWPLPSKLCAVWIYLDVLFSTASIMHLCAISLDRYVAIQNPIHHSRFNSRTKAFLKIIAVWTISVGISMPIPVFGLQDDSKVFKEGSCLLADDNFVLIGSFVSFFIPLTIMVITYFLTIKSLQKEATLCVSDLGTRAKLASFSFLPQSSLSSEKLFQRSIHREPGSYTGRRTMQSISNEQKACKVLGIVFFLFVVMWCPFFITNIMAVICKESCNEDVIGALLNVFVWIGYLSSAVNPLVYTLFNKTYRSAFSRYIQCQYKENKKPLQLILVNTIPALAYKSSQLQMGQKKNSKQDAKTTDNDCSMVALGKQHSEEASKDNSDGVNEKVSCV
Outline: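 Antagonist-mode intracellular calcium assay: DOI (4 nM) added after 5 min compound pre-incubation at room temperature to dye-loaded HTR2A-CHO cells. Fluorescence followed for 3 min, sampled every second.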

[9] = biological target: 5-hydroxytryptamine receptor 2A (Homo sapiens) (UniProt P28223); assay: 5-hydroxytryptamine receptor 2A (HTR2A) small molecule agonists, cell-based qHTS assay (AID 1963587); conditions: HTR2A-CHO cells, calcium flux fluorescence, agonist mode; series mostly up to 76.8 µM; note: nearly all actives have a fitted effect of over 30% in size; note: potency is the fitted concentration of half-maximal effect
Outline: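 HTR2A-CHO cells, plated 18 h at 37 C/5% CO2, dye-loaded 1 h at 37 C; compounds in DMSO added by pin tool (agonist mode). Intracellular calcium flux read as kinetic fluorescence on FDSS over 2 min at 1 s intervals.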

[10] = biological target: Muscarinic acetylcholine receptor M1 (Homo sapiens) (UniProt P11229); assay: Cholinergic receptor muscarinic 1 (CHRM1) small molecule antagonists, cell-based qHTS assay (AID 1963588); conditions: CHRM1-CHO antagonist mode, calcium flux fluorescence; series mostly up to 61.5 µM; note: nearly all actives have a fitted effect of over 40% in size; note: potency is the fitted concentration of half-maximal effect
Muscarinic acetylcholine receptor M1 (Homo sapiens), sequence (P11229 whole entry, looked up): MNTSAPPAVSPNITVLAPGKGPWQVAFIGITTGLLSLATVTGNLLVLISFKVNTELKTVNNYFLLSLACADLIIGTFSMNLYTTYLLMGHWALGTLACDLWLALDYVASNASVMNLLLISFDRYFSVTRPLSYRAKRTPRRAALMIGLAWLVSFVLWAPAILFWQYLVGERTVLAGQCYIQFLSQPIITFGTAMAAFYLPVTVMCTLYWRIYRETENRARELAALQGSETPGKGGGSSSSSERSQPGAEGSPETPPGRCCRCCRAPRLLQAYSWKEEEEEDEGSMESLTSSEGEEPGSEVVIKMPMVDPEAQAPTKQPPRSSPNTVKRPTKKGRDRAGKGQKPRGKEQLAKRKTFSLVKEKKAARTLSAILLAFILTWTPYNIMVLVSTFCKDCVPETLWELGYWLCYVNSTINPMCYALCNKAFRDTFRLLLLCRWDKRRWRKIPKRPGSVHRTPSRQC
Outline: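 CHRM1-CHO calcium-flux assay, antagonist mode. Cells were seeded 18 h, dye-loaded 1 h at 37 C and given compound for 5 min at RT, then acetylcholine was added at 50nM. FDSS fluorescence was read 3 min; 15 concentrations, three runs.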

[11] = biological target: Beta-2 adrenergic receptor (Homo sapiens) (UniProt P07550); assay: Adrenergic beta2 receptor (ADRB2) small molecule antagonists, cell-based qHTS assay (AID 1963592); conditions: CHO-ADRB2 cells, isoproterenol-stimulated cAMP HTRF ratio, 0.5 h; series mostly up to 92.4 µM; note: nearly all actives have a fitted effect of over 50% in size; note: potency is the fitted concentration of half-maximal effect
Beta-2 adrenergic receptor (Homo sapiens), sequence (P07550 whole entry, looked up): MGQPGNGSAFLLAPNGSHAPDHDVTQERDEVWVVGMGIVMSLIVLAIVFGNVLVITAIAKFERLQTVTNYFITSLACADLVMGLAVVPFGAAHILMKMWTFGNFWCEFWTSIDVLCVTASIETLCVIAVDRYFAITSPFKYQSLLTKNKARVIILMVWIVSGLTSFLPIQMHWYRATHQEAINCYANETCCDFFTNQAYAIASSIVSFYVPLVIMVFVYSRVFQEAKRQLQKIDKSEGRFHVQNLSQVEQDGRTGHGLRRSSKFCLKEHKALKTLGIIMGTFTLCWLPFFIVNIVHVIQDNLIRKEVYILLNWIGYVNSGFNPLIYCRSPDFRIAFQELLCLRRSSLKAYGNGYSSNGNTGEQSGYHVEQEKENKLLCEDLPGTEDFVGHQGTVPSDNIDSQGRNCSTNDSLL
Outline: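 Cells (CHO, stable ADRB2 overexpression) incubated 18-20hr at 37C; compounds added from DMSO; agonist mix (1nM isoproterenol, 100uM IBMX, 25uM Ro-20-1724) added; 0.5hr RT; d2-cAMP and anti-cAMP-cryptate added; 1hr RT; 665/615 nm read.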

[12] = biological target: D(2) dopamine receptor (Homo sapiens) (UniProt P14416); assay: Dopamine D2 receptor (DRD2) small molecule agonists, cell-based qHTS assay (AID 1963594); conditions: HEK293-DRD2 cAMP HTRF, agonist mode, 30 min; series mostly up to 92.4 µM; note: nearly all actives have a fitted effect of over 35% in size
D(2) dopamine receptor (Homo sapiens), sequence (P14416 whole entry, looked up): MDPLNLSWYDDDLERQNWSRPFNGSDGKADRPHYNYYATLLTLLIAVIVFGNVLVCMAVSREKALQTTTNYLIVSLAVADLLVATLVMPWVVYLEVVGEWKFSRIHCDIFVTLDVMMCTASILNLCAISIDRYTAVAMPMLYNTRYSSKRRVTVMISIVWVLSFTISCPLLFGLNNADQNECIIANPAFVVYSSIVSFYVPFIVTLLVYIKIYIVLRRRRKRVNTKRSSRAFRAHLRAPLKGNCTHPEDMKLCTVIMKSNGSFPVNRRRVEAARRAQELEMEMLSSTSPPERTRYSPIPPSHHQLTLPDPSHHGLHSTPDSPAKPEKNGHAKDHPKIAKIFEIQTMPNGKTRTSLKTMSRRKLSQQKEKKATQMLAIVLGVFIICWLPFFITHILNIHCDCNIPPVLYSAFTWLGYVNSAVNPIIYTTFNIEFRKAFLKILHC
Outline: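 HEK293 cells stably expressing DRD2 were cultured 24 h at 37 C, then given Ro20-1724 (0.1 mM final) and compounds for 10 min at room temperature. NKH477 (200nM) was then added for 30 min. cAMP was read by HTRF.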

[13] = biological target: D(2) dopamine receptor (Homo sapiens) (UniProt P14416); assay: Dopamine D2 receptor (DRD2) small molecule antagonists, cell-based qHTS assay (AID 1963595; active = well fitted inhibition curve with a large enough effect in the signal ratio in the repeat runs, with a control signal flat; the % refers to the signal ratio; note: potency is the fitted concentration of half-maximal effect); conditions: HEK293-DRD2 cAMP HTRF antagonist mode; series mostly up to 92.4 µM
Outline: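 DRD2-HEK293; 0.1 mM Ro20-1724; cpd 10 min RT; NKH477 200 nM + quinpirole 12 nM, 30 min RT; HTRF cAMP (cAMP-d2/anti-cAMP cryptate), 665/620 nm ratio after 1 h.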

[14] = biological target: Muscarinic acetylcholine receptor M1 (Homo sapiens) (UniProt P11229); assay: Cholinergic receptor muscarinic 1 (CHRM1) small molecule agonists, cell-based qHTS assay (AID 1963589); conditions: CHRM1-CHO cells, agonist mode, calcium flux fluorescence; series mostly up to 76.8 µM; note: nearly all actives have a fitted effect of over 35% in size; note: potency is the fitted concentration of half-maximal effect
Outline: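 Measures agonist-induced intracellular calcium rise. Stable human CHRM1 CHO line, 1 h dye load at 37 C, compounds from DMSO, kinetic fluorescence read.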

[15] = biological target: KiSS-1 receptor (Homo sapiens) (UniProt Q969F8); assay: Human kisspeptin (KISS1R) small molecule agonists, calcium flux assay in KISS1R-HEK293 cells (AID 1920064; active = well fitted curve in the direction sought with a large enough effect in the repeat runs; an effect the other way counts as inactive or inconclusive); conditions: KISS1R-HEK293, calcium flux fluorescence, agonist; series mostly up to 76.8 µM
KiSS-1 receptor (Homo sapiens), sequence (Q969F8 whole entry, looked up): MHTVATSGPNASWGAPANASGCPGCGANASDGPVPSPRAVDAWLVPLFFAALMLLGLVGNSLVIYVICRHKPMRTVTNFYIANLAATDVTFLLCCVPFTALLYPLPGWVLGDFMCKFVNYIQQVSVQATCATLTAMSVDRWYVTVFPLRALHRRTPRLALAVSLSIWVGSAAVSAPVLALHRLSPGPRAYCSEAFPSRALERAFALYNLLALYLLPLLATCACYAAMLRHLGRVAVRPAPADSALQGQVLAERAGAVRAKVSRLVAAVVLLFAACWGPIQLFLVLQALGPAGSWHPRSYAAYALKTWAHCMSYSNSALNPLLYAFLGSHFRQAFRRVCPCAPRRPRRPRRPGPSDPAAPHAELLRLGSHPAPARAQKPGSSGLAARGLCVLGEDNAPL
Outline: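 Kinetic calcium assay, 1 s sampling over 3 min at Ex/Em 480/540, in HEK293 cells engineered with human KISS1R; compounds delivered in DMSO after 1 h dye loading.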

[16] = p53 small molecule agonists, cell-based qHTS assay with rat liver microsomes: qHTS cell viability counter screen (AID 1963580); conditions: p53RE-bla HCT-116 + rat microsomes, ATP viability, 16 h; series mostly up to 66 µM; note: nearly all actives have a fitted effect of over 45% in size
Outline: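 p53RE-bla HCT-116 cells (4,000/well) rested 5 h at 37 C, then given Tox21 compounds in DMSO with rat liver microsomes (0.5 mg/mL final) plus NADPH (0.5 mg/mL final) for 16 h at 37 C. Viability read by CellTiter-Glo luminescence after 30 min at room temperature.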

[17] = p53 small molecule agonists, cell-based qHTS assay: qHTS cell viability counter screen (AID 1963581); conditions: p53RE-bla HCT-116 viability, ATP luminescence, 16 h; series mostly up to 66 µM; note: nearly all actives have a fitted effect of over 45% in size
Outline: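 Following 5 h attachment, HCT-116 p53RE-bla cells took up compound for 16 h at 37 C; the reporter was read with B/G FRET substrate (2 h RT), and viability then via CellTiter-Glo ATP luminescence.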

[18] = cAMP Responsive Elements (CRE) small molecule agonists, cell-based qHTS assay (AID 1963590); conditions: CRE-bla HEK293T, beta-lactamase FRET ratio, 3 h; series mostly up to 92.4 µM
Outline: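 A CRE-responsive beta-lactamase reporter in HEK 293T cells was used. Treatment ran 3 h at 37 C; detection used LiveBLAzer B/G FRET substrate for 2 h at room temperature.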

[19] = cAMP Responsive Elements (CRE) small molecule antagonists, cell-based qHTS assay (AID 1963591; active = well fitted inhibition curve with a large enough effect in the signal ratio in the repeat runs, not every such curve was filed as active; the % refers to the signal ratio); conditions: CRE-bla HEK293T, beta-lactamase FRET ratio; series mostly up to 92.4 µM
Outline: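 HEK293T cells carrying a CRE-driven beta-lactamase reporter receive compound and NKH477 (0.25 uM final) for 3 h. Fluorescence from LiveBLAzer B/G FRET substrate is read after 2 h at room temperature.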

[20] = biological target: Beta-2 adrenergic receptor (Homo sapiens) (UniProt P07550); assay: Adrenergic beta2 receptor (ADRB2) small molecule agonists, cell-based qHTS assay (AID 1963593); conditions: CHO-ADRB2 cells, cAMP HTRF, 30 min; series mostly up to 92.4 µM;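 note: CHO cells stably overexpressing human ADRB2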
Outline: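 CHO cells stably over-expressing ADRB2 were plated overnight at 37C, then dosed with compounds plus a stimulation mix containing 100uM IBMX and 25uM Ro-20-1724 for 0.5hr at room temperature. cAMP was measured by HTRF competition, 1hr.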

SMILES	Potency [1]	Potency [2]	Potency [3]	Potency [4]	Potency [5]	Potency [6]	Potency [7]	Potency [8]	Potency [9]	Potency [10]	Potency [11]	Potency [12]	Potency [13]	Potency [14]	Potency [15]	Potency [16]	Potency [17]	Potency [18]	Potency [19]	Potency [20]
CC(C)c1ccc2c(c1)CC[C@H]1[C@](C)(CN)CCC[C@]21C	12.2 µM (active)	inactive	11 µM (active)	inactive	inactive	40.8 µM (active)	inactive	29.8 µM (active)	49 µM (active)	inactive	inactive	inactive	68.6 µM (active)	–	–	–	–	–	–	–
CC=O	28.6 µM (active)	inactive	inactive	inactive	inactive	47.9 µM (active)	–	inactive	–	3.5 µM (active)	inactive	inactive	–	inactive	–	–	–	–	–	–
O=C1NCC2(CCN(CCc3ccccc3)CC2)O1	inactive	inactive	inactive	–	–	inactive	–	–	inactive	inactive	–	inactive	inactive	inactive	inactive	inactive	inactive	inactive	inactive	–
CC(C)(C)C(O)/C=C/c1ccc2c(c1)OCO2 (centres undefined)	inactive	inactive	inactive	–	–	–	–	inactive	inactive	inactive	inactive	inactive	inactive	inactive	inactive	inactive	inactive	inactive	inactive	–
O=CN(CCO)CCO	inactive	inactive	inactive	–	–	inactive	–	inactive	inactive	inactive	inactive	inactive	inactive	inactive	inactive	inactive	inactive	inactive	inactive	–
CCCC/C=C/C=C\C=O	inactive	61.1 µM (active)	inactive	inactive	inactive	inactive	inactive	inactive	inactive	inactive	inactive	inactive	inactive	–	–	inactive	inactive	inactive	–	–
CC1=NN(c2cccc(S(=O)(=O)O)c2)C(=O)C1	inactive	inactive	inactive	–	–	inactive	–	inactive	inactive	inactive	inactive	inactive	inactive	inactive	inactive	–	inactive	inactive	inactive	inactive
CCCCCCOC(=O)CC(CC(=O)OCCCCCC)(OC(=O)CCC)C(=O)OCCCCCC	inactive	inactive	inactive	–	–	inactive	–	inactive	inactive	–	inactive	–	inactive	inactive	inactive	inactive	inactive	–	inactive	inactive
CC(=O)OCC(=O)[C@@]1(O)[C@H](C)C[C@H]2[C@@H]3CCC4=CC(=O)C=C[C@]4(C)[C@@]3(F)[C@@H](O)C[C@@]21C	inactive	inactive	inactive	–	–	inactive	–	–	inactive	–	inactive	inactive	inactive	inactive	inactive	inactive	inactive	–	inactive	–
O=C1NCCN1CCN1CCC(c2cn(-c3ccc(F)cc3)c3ccc(Cl)cc23)CC1	11.9 µM (active)	inactive	inactive	–	–	–	–	–	inactive	–	inactive	inactive	–	inactive	inactive	inactive	inactive	–	–	–
OCc1c[nH]c2ccccc12	inactive	61.1 µM (active)	inactive	–	–	–	–	–	–	inactive	–	–	inactive	0.0031 µM (active)	inactive	inactive	–	–	–	–
COc1cccc(CCc2ccccc2OCC(CN(C)C)OC(=O)CCC(=O)O)c1 (centres undefined)	inactive	inactive	inactive	–	–	inactive	–	7.29 µM (active)	inactive	inactive	4.73 µM (active)	–	inactive	inactive	inactive	inactive	inactive	inactive	inactive	–
CSc1ccc(Oc2ccc(S(N)(=O)=O)cc2CN(C)C)cc1C	inactive	inactive	inactive	–	–	inactive	–	inactive	–	inactive	inactive	inactive	–	inactive	inactive	inactive	inactive	inactive	inactive	–
C/C=C/C=C/C=O	inactive	60.7 µM (active)	inactive	–	–	inactive	–	inactive	inactive	inactive	–	inactive	–	inactive	inactive	inactive	inactive	inactive	inactive	–
